Screens (PubChem BioAssay)
PLK1 PBD inh: qHTS for Inhibitors of PLK1-PDB (polo-like kinase 1 - polo-box domain): Primary Screen; Plk1 PBD binding of FITC phosphopeptide, fluorescence polarization; Potency, µM, usual class: inhibitors; actives 2.8% (n = 360,000); note: series mostly up to about 57 µM; nearly all actives have a fitted effect of over 65% in size
BAZ2B inh: qHTS Assay for Inhibitors of BAZ2B; Bromodomain adjacent to zinc finger domain protein 2B (Homo sapiens), Q9UIF8; AlphaScreen BAZ2B-H3K14Ac peptide displacement; Potency, µM (doses to about 114 µM), usual class: inhibitors; actives 4.4% (n = 360,000); AID 504333, 2011; note: nearly all actives have a fitted effect of over 60% in size
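Compounds, titrated to a top concentration of 110 uM, were incubated 30 min at room temperature with preformed BAZ2B/acetyl-K14 H3 peptide complex (50 nM each). Proximity signal was measured by AlphaScreen after 20 min with beads.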
HP1b chromo inh: HTS for Inhibitors of HP1-beta Chromodomain Interactions with Methylated Histone Tails; Chromobox protein homolog 1 (Homo sapiens), P83916; AlphaScreen HP1-beta / biotin-H3K9me3 peptide binding; Potency, µM (top dose mostly 114 µM), usual class: inhibitors; actives 0.56% (n = 390,000); AID 540317, 2011; note: nearly all actives have a fitted effect of over 70% in size
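Compound inhibition of the preformed complex between 50 nM HP1-beta and 50 nM biotinylated H3K9me3 peptide was read by AlphaScreen. Buffer was PBS pH 7.4 with 0.01% Tween-20. Incubations ran 30 min at room temperature, with 10 ug/mL donor/acceptor beads.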
G9a inh: qHTS Assay for Inhibitors of Histone Lysine Methyltransferase G9a. G9a H3K9 monomethylation, AlphaScreen, 2 h. actives 8.8% (n = 350,000). AID 504332, 2011. Potency, µM (top dose mostly 102 µM), hits mostly inhibitors; note: nearly all actives have a fitted effect of over 75% in size
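AlphaScreen read-out: biotin-H3K9 peptide (500 nM) methylation by 20 nM enzyme with 20 uM SAM, 2 h at room temperature after 15 min compound preincubation; anti-monomethyl H3K9 antibody plus donor/acceptor beads, 10 min dark.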
JMJD2A Tudor: qHTS Assay for Inhibitors of JMJD2A-Tudor Domain. AID 504339, 2011. Lysine-specific demethylase 4A (Homo sapiens), O75164. actives 4.4% (n = 390,000). AlphaScreen JMJD2A-Tudor / H3K4me3 peptide binding. Potency, µM (titrated, usually from 114 µM), most hits filed as inhibitors; note: nearly all actives have a fitted effect of over 50% in size
Target sequence (O75164 whole entry, looked up, the tested form may be a part): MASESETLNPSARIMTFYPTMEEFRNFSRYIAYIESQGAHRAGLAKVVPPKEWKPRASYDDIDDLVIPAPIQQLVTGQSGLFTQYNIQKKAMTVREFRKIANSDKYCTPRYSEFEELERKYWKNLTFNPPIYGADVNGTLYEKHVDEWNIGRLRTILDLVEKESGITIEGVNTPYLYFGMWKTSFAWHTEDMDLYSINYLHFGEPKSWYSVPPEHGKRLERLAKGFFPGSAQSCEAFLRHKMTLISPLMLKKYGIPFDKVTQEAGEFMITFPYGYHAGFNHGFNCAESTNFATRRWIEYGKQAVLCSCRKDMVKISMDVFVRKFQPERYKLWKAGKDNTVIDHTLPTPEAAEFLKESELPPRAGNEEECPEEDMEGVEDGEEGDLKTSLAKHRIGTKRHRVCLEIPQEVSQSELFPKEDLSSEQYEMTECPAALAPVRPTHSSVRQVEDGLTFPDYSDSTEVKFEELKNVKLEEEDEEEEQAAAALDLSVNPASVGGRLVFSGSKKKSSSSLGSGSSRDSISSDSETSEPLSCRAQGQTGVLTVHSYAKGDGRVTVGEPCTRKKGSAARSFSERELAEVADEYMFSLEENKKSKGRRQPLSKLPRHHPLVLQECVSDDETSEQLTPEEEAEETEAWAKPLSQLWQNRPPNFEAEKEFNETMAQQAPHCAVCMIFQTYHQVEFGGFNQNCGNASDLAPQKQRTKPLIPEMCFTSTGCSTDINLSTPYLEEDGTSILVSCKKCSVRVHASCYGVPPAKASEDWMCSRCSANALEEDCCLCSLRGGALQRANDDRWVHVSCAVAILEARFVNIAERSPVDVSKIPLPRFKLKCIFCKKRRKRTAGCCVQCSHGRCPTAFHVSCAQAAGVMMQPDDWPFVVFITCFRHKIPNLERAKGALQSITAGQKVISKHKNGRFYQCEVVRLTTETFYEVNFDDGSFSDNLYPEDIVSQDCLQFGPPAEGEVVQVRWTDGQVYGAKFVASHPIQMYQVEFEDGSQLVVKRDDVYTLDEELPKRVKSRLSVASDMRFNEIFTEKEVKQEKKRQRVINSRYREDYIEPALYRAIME
Sfp PPTase inh: qHTS Assay for Inhibitors of Bacillus subtilis Sfp phosphopantetheinyl transferase (PPTase) | Potency, µM, actives largely listed as inhibitors | Biochemical Sfp PPTase activity, qHTS | 4'-phosphopantetheinyl transferase ffp (Bacillus subtilis), Q9F4F7 | actives 3.5% (n = 310,000);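 note: the enzyme is Sfp with the accession as filed and its product quenches rhodamine fluorescence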
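With Hepes-Na pH 7.6 buffer containing 10 mM MgCl2, Sfp (15 nM) modified BHQ-2-YbbR (12.5 uM) using rhodamine-CoA (5 uM). Two reads 30 minutes apart at 525/598 nm yielded each well's rate.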
Numbers stand for hits; – = inactive; ? = inconclusive; · = not tested or not shown; ! = not active in a repeat; [ ] = remark or other dose. Rows were chosen to be rich in hits. Some 12% of all compounds tested hit in one or more screens of this group. Calls come from the whole dose curve; as a rule, active = well fitted curve in the direction sought with a large enough effect; inconclusive = small, poorly fitted or top-dose-only effect, or another doubt; inactive = no such curve, though single readings can be large; an effect the other way counts as inactive or inconclusive.

SMILES	PLK1 PBD inh	BAZ2B inh	HP1b chromo inh	G9a inh	JMJD2A Tudor	Sfp PPTase inh
CN1C(=O)[C@]23CC4=CC=C[C@H](O)[C@H]4N2C(=O)[C@@]1(CO)SS3	·	·	·	·	·	2.5µM
C=C1[C@@H]2C[C@]3(C(CC2=O)[C@]24C5C[C@H]3[C@H]2N(CC)C[C@]5(C)CC[C@@H]4O)[C@@H]1O (stereo not given in full)	·	·	·	·	·	–
CC/C(=N\NC(=O)c1ccccc1)c1c(O)n(Cc2ccccc2)c(=O)[nH]c1=O	–	–	?	?	–	–
NCC(CS(=O)(=O)O)c1ccc(Cl)cc1 (stereo not given)	·	·	·	–	·	–
c1cncc([C@H]2CCCCN2)c1	·	·	·	·	·	–
Cc1ccc(-n2nc(C)c3c2OC(N)=C(C#N)C3c2cccs2)cc1 (stereo not given)	–	35µM	–	35µM	–	–
C[C@]12C[C@H](O)[C@@H](O)CC1=CCC1C2CC[C@@]2(C)C1CC[C@@H]2O (stereo not given in full)	–	·	–	·	–	·
CCn1c(SCC(=O)NCc2ccccc2)nnc1C(CO)NC(=O)c1ccccc1 (stereo not given)	–	–	–	31.6µM	–	–
CCC[C@@H]1CC2=CC(=O)CC[C@]2(C)[C@@H]2CC[C@@]3(C)[C@H](CC[C@]3(O)CCC(=O)O)[C@H]12	·	·	·	·	·	–
Cc1cc(/C=C2\C(=O)NC(=S)N(C)C2=O)c(C)n1C1CCCCC1	–	–	–	?	–	?
C[C@]12N[C@@H](Cc3ccccc31)c1ccccc12	·	·	·	–[21.5 µM]	·	–
c1csc(C2(N3CCCCC3)CCCCC2)c1	·	·	·	–[12.7 µM]	·	–
CN(C)c1ccc(C=C2C=CC=C2)cc1	–	·	22.4µM	·	17.8µM	·
O=c1cc(-c2ccc(O)c(O)c2)oc2cc(O)cc(O)c12	–	79µM	–	10µM	45µM	?
O=C1c2cccc(N3CCNCC3)c2C2CCCCN12 (stereo not given)	–	·	·	·	·	·
C[C@]12C=CC(=O)C=C1CC[C@@H]1[C@@H]2CC[C@@]2(C)[C@H]1CC[C@]2(C)O	·	·	·	–	·	–
C=C(C)C1CNC(C(=O)O)C1CC(=O)O (stereo not given)	·	·	·	·	·	–
COc1cc(C(=O)OCc2cc(=O)c(O)co2)ccc1OC(F)F	–	?	–	?	–	–
COc1ccc(OC)c(CNCCc2ccc(OC)c(OC)c2)c1	–	?	–	·	17.8µM	–
CCOC(=O)C1CCCN(Cc2ccc(-c3ccccc3)cc2)C1 (stereo not given)	–	?	–	·	28.2µM	?
O=C(Cc1ccccc1)N1CCN(C2CCCC2)CC1	–	?	–	–[2.33 µM]	31.6µM	89.1µM
O=C(COc1ccccc1)N1CCN(C2CCCC2)CC1	–	–	–	10µM	7.94µM	–
CCOc1ccc(CN(CCc2ccc3c(c2)OCO3)Cc2ccc(C)cc2)cc1	·	?	?	?	6.31µM	·
Nc1c([N+](=O)[O-])ccc(Oc2ccccc2)c1Cl	·	·	·	·	·	–
O=C(NC(=S)Nc1ccccc1N1CCCC1)c1ccccc1Br	·	11µM	·	10µM	·	–
SMILES	PLK1 PBD inh	BAZ2B inh	HP1b chromo inh	G9a inh	JMJD2A Tudor	Sfp PPTase inh
NC(Cc1ccccc1)c1nn[nH]n1 (stereo not given)	–	·	–	·	?	·
CCN1CCN(C(=O)Cc2c(C)n(C(=O)c3ccc(Cl)cc3)c3ccc(OC)cc23)CC1	–	71µM	–	50µM	–	–
CCCC(=O)c1cc(CP(=O)(OCC)OCC)oc1C	–	–	–	7.94µM	–	?
C=CCn1c(O)c(/C=C2/C=c3ccccc3=N2)c(=O)[nH]c1=S	?	–	–	·	–	–
O=C(CCN1CCCCC1)Nc1ccc(Br)cc1C(=O)c1ccccc1	–	–	–	–[2.33 µM]	–	–
C[C@@H]1NCCc2cc(O)c(O)cc21	–	–	?	1.78µM	20µM	?
Ic1ccccc1CNC1C2CCN(CC2)C1C(c1ccccc1)c1ccccc1 (stereo not given)	·	·	·	2µM	·	·
Clc1ccc(C2CC3CCC2N3)cn1 (stereo not given)	·	·	·	–	·	–
O=C(COC(=O)c1cccnc1Cl)NCCc1ccc(F)cc1	–	·	–	·	–	·
CCSc1nc2n(n1)C(c1ccc(Cl)cc1Cl)C(C(=O)Nc1ccccc1C)=C(C)N2 (stereo not given)	·	–	–	–	–	·
C#CCOc1ccc(Br)cc1C(c1c(C)[nH][nH]c1=O)c1c(C)[nH][nH]c1=O	?	–	–	–	–	–
CC/C(=N\NC(N)=O)c1c(O)[nH]c(=O)[nH]c1=O	–	–	–	?	–	?
CCOP(=O)(Cc1ccc(C#N)o1)OCC	–	–	–	?	–	–
Fc1ccccc1CNC1CN2CCC1CC2 (stereo not given)	18.9µM	–	–	?	39.8µM	–
CCN1CCN(Cc2cc3c(cc2[N+](=O)[O-])OCO3)CC1	–	–	–	·	–	–
COc1cc(OC)c(OC)cc1CNCCc1cccc(F)c1	–	56.2µM	?	–	7.94µM	–
O=C(NC1CN2CCC1CC2)c1ccc(-c2ccc([N+](=O)[O-])cc2)o1 (stereo not given)	–	–	–	?	–	56µM
C[N+](C)(C)CC(=O)O	–	–	–	39.8µM!	–	·
COC(=O)[C@@H]1[C@@H]2C[C@H]3c4[nH]c5cc(OC)ccc5c4CCN3C[C@@H]2C[C@H](OC(=O)/C=C\c2cc(OC)c(OC)c(OC)c2)[C@H]1OC	·	·	·	?	·	–
O=C(CCC(=O)N1CCOc2ccc(Cl)cc21)N1CCC2(CC1)OCCO2	–	–	–	·	–	–
C=CCN1C[C@H](C)N([C@H](c2ccc(C(=O)N(CC)CC)cc2)c2cccc(O)c2)C[C@H]1C	·	·	·	·	·	–
CCCCCCOc1ccc(CN2CCN(C)CC2)cc1	–	–	–	?	?	–
CN1C2CCC1CC(OC(c1ccc(F)cc1)c1ccc(F)cc1)C2 (stereo not given)	·	·	·	–	·	–
COC(=O)C1=C(c2ccc(F)cc2OCc2ccccc2)C[C@@H]2CC[C@H]1N2C(=O)NCc1ccc2c(c1)OCO2	–	–	–	–[0.501 µM]	–	·
Cc1nc2ccccc2c(=O)n1-c1cc([N+](=O)[O-])cc([N+](=O)[O-])c1	–	–	–	–	–	–
